# Results filed as inconclusive are left out. Where a call stands in place of a potency, no number is given. Unmarked numbers belong to inactive results. The source made the active and inactive calls. Calls come from the whole dose curve; as a rule, active = well fitted curve in the direction sought with a large enough effect; inconclusive = small, poorly fitted or top-dose-only effect, or another doubt; inactive = no such curve, though single readings can be large; an effect the other way counts as inactive or inconclusive. Where a SMILES comes first, the peptide text is derived from it. [ ]: non-standard residue; d: D form. pGlu = O=C1CC[C@@H](C(=O)O)N1; Thz = O=C(O)[C@@H]1CSCN1
# Columns and labels:
# [1] = test system: Zika virus NS2B-NS3 protease; experiment: Primary screen GU AMC qHTS for Zika virus inhibitors (AID 1347154); conditions: Zika NS2B-NS3 unlinked protease, AMC fluorogenic substrate; series mostly up to 54.1 µM; note: nearly all actives have a fitted effect of over 70% in size
# In short: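 Unlinked Zika NS2B hydrophilic domain/NS3 protease domain noncovalent complex (25 nM final) in 10 mM Tris-HCl pH 8.0, 0.01% Tween 20, with AMC peptide substrate. Fluorescence (ex 340, em 450 nm) change over 15 min, room temperature; percent inhibition fitted to 4-parameter Hill equation.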
# [2] = test system: Zika virus NS2B-NS3 protease (unlinked); experiment: Optimization of GU AMC qHTS for Zika virus inhibitors: Unlinked NS2B-NS3 protease assay (AID 1347151); conditions: recombinant ZIKV NS2B-NS3 protease, fluorogenic AMC substrate; series mostly up to 52.5 µM; note: nearly all actives have a fitted effect of over 80% in size; note: potency is the fitted concentration of half-maximal effect
# In short: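 In this qHTS, compounds acted on 25 nM unlinked Zika NS2B–NS3 in pH 8.0 Tris/Tween buffer. Cleavage of an AMC peptide ran 15 min at room temperature, to about 20% conversion.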
# [3] = test system: Zika virus NS2B-NS3 protease (linked construct); experiment: Confirmatory screen NINDS AMC qHTS for Zika virus inhibitors (AID 1347152); conditions: Purified linked NS2B-NS3, AMC substrate fluorescence; series mostly up to 56.6 µM;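 note: AMC fluorescence gain from cleaved Bz-Nle-KRR-AMC substrate over 15 min; top concentration of the series differs between compounds; nearly all actives have a fitted effect of over 70% in size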
# In short: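 Concentration-response confirmation used the NINDS linked protease (NS2B hydrophilic domain joined to NS3 protease domain), 1 nM, with a 15-min compound preincubation. Substrate, Nle-KRR-AMC at 10 microM, was read by UV fluorescence before and after 15 min.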
# [4] = test system: Zika virus NS2B-NS3 protease (unlinked complex); experiment: Confirmatory screen GU AMC qHTS for Zika virus inhibitors (AID 1347153); conditions: Recombinant NS2B-NS3 protease, AMC substrate fluorescence; series mostly up to 57.1 µM; note: nearly all actives have a fitted effect of over 70% in size
# In short: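 Unlinked enzyme 25 nM, Tris pH 8.0/0.01% Tween 20; cpd 15 min RT, dark; + AMC substrate 10 µM (Km 18.3 µM); 340/450 nm read at t0 and 15 min; % inhibition → 4-param fit.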
# [5] = test system: Zika virus NS2B-NS3 protease (unlinked complex); experiment: Primary screen GU Rhodamine qHTS for Zika virus inhibitors: Unlinked NS2B-NS3 protease assay (AID 1347159); conditions: Recombinant ZIKV NS2B-NS3 protease, Rhodamine110 substrate fluorescence; series mostly up to 107 µM; note: nearly all actives have a fitted effect of over 60% in size; note: potency is the fitted concentration of half-maximal effect
# In short: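 Compounds, tested up to 114 microM, were incubated for 15 minutes with 25 nM unlinked NS2B-NS3 protease at pH 8.0. Cleavage of 1.5 microM Rhodamine110 substrate was then followed by fluorescence for 15 minutes.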
# [6] = test system: Zika virus NS2B-NS3 protease (linked construct); experiment: Primary screen NINDS Rhodamine qHTS for Zika virus inhibitors (AID 1347160); conditions: purified NS2B-NS3 protease, Rhodamine110 substrate fluorescence; series mostly up to 57.1 µM; note: nearly all actives have a fitted effect of over 55% in size; note: potency is the fitted concentration of half-maximal effect
# In short: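 Percent inhibition, normalized to uninhibited and enzyme-free controls, is fitted to a 4-parameter Hill equation. Fluorescence change comes from a 15-min cleavage of 1.5 microM bis-peptide Rhodamine110 substrate by 25 nM linked NS2B-NS3 at room temperature.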
# [7] = ZIKV-mCherry secondary qHTS for Zika virus inhibitors (AID 1347158); conditions: Vero cells, ZIKV-mCherry infection imaging, 48-72 h; series mostly up to 49.2 µM; note: top concentration of the series differs between compounds
# In short: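 Vero cells, 5,000/well, plated overnight at 37 °C, then compound added and infected with recombinant ZIKV-mCherry at MOI 1 for 48-72 h. PFA-fixed, Hoechst nuclear stain, high-content imaging; cells with mCherry intensity above 450 RFU scored infected, reported as percent infection.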
# [8] = test system: Zika virus NS2B-NS3 protease (linked); experiment: 384 well plate NINDS AMC confirmatory qHTS for Zika virus inhibitors (AID 1347163); conditions: Recombinant NS2B-NS3 protease, Ac-VKTGKR-AMC fluorescence; note: potency is the fitted concentration of half-maximal effect; nearly all actives have a fitted effect of over 50% in size
# In short: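 Linked protease 5/30/60 nM final; cpds up to 1 mM final, ~15 min preinc. Substrate Ac-VKTGKR-AMC 30 microM final. RT, dark, 25 min; FI ex 355/em 460; normalized to no-enzyme/no-inhibitor ctrls.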
compound,measurement,setting,value
N=C(N)N,Potency,[1],inactive
CCCCCCCCCCCCOCCO,Potency,[1],inactive
Clc1ccc(N2CCN(Cc3c[nH]c4ncccc34)CC2)cc1,Potency,[2],inactive
same,Potency,[1],inactive
Cc1cc(NC(=O)Nc2ccc3c(ccn3C)c2)sn1,Potency,[2],inactive
same,Potency,[1],inactive
c1ccc2sc(SN3CCOCC3)nc2c1,Potency,[1],inactive
CC(N)C(=O)OC(C)(C)Cc1ccc(Cl)cc1 (stereo not given),Potency,[2],inactive
same,Potency,[1],inactive
CCC1C(=O)OCC1Cc1cncn1C (stereo not given),Potency,[2],inactive
same,Potency,[1],inactive
Cc1cc(O)c2ccccc2c1O,Potency,[1],inactive
CCCCN(CC)c1nc(C)nc2c1c(C)cn2-c1c(C)cc(C)cc1C,Potency,[2],26.7 µM (active)
same,Potency,[3],inactive
same,outcome,[4],inactive
same,Potency,[5],inactive
same,Potency,[6],inactive
CNC(=O)[C@H]1O[C@@H](n2cnc3c(NCc4cccc(I)c4)ncnc32)[C@H](O)[C@@H]1O,Potency,[2],inactive
same,Potency,[1],inactive
CCCCCCOc1ccccc1C(N)=O,Potency,[1],inactive
CO[C@@]1(NC(=O)Cc2cccs2)C(=O)N2C(C(=O)O)=C(COC(N)=O)CS[C@@H]21,Potency,[1],inactive
COc1cc2c3cc1Oc1cc(ccc1O)C[C@@H]1c4c(cc(OC)c(O)c4Oc4ccc(cc4)C[C@@H]3N(C)CC2)CC[N+]1(C)C,Potency,[1],inactive
O=C(CS)Nc1ccccc1,Potency,[1],inactive
Nc1ncnc2c1ncn2[C@@H]1O[C@H](COP(=O)(O)CP(=O)(O)OP(=O)(O)O)[C@@H](O)[C@H]1O,Potency,[2],inactive
same,Potency,[1],inactive
O=c1cc(-c2ccccc2)oc2ccccc12,Potency,[1],inactive
CNc1ncnc2c1ncn2[C@@H]1O[C@H](CO)[C@@H](O)[C@H]1O,Potency,[2],inactive
same,Potency,[1],inactive
COC(=O)C1=C(C)NC(C)=C(C(=O)OCC(C)C)C1c1ccccc1[N+](=O)[O-] (stereo not given),Potency,[1],inactive
CO/N=C(\C(=O)N[C@@H]1C(=O)N2C(C(=O)O)=C(COC(C)=O)CS[C@H]12)c1csc(N)n1,Potency,[2],inactive
O=C(O)[C@@H]1C[C@@H](C(=O)O)N1,Potency,[1],inactive
O=c1[nH]c2cc([N+](=O)[O-])c([N+](=O)[O-])cc2[nH]c1=O,Potency,[2],inactive
same,Potency,[1],inactive
Fc1ccc2[nH]c(CN3CCN(c4ccccn4)CC3)cc2c1,Potency,[2],inactive
same,Potency,[5],inactive
same,Potency,[6],inactive
Nc1nc2ccc([N+](=O)[O-])cc2s1,Potency,[1],inactive
CC1(C)S[C@@H]2[C@H](NC(=O)[C@H](N)c3ccccc3)C(=O)N2[C@H]1C(=O)O,Potency,[1],inactive
O=C1CN(/N=C/c2ccc(-c3ccc([N+](=O)[O-])cc3)o2)C(=O)N1,Potency,[1],inactive
Cc1nc2sccn2c(=O)c1CCN1CCC(=C(c2ccccc2)c2ccc(F)cc2)CC1,Potency,[1],inactive
Nc1nc(SCc2ccc([N+](=O)[O-])cc2)c2ncn([C@@H]3O[C@H](CO)[C@@H](O)[C@H]3O)c2n1,Potency,[2],inactive
same,Potency,[1],inactive
CCNC(=O)[C@H]1O[C@@H](n2cnc3c(N)nc(NCCc4ccc(CCC(=O)O)cc4)nc32)[C@H](O)[C@@H]1O,Potency,[5],inactive
same,Potency,[6],inactive
C[C@H](O)[C@H](O)[C@H]1CNc2nc(N)[nH]c(=O)c2N1,Potency,[5],inactive
same,Potency,[6],inactive
O=C(O)Cc1ccc2c(c1)C(=O)c1ccccc1CO2,Potency,[1],inactive
Nc1ccc(C(=O)O)c(O)c1,Potency,[1],inactive
CC(=O)SCC(CC(=O)c1ccc(C)cc1)C(=O)O (stereo not given),Potency,[1],inactive
same,Potency,[5],inactive
same,Potency,[6],inactive
CC1(C)S[C@@H]2[C@H](NC(=O)[C@H](NC(=O)N3CCN(S(C)(=O)=O)C3=O)c3ccccc3)C(=O)N2[C@H]1C(=O)O,Potency,[5],inactive
same,Potency,[6],inactive
CN(C)CCn1nnnc1SCC1=C(C(=O)O)N2C(=O)[C@@H](NC(=O)Cc3csc(N)n3)[C@H]2SC1,Potency,[1],inactive
O=C(/C=C/c1ccccc1)NCCO,Potency,[1],inactive
C/C(=N\O)c1ccc(OCC(=O)N2CCCCC2)cc1,Potency,[1],inactive
same,Potency,[5],inactive
same,Potency,[6],inactive
CCCCCC(O)c1cccc(OCc2ccc3ccccc3n2)c1 (stereo not given),"activity change, negative = inhibition",[1],14.2% [at 6.83 µM]
CC(=O)c1ccc(OCC(=O)N2CCCCC2)cc1,Potency,[1],inactive
same,Potency,[5],inactive
same,Potency,[6],inactive
CC(C(=O)O)c1ccc2c(c1)[nH]c1ccc(Cl)cc12 (stereo not given),Potency,[1],inactive
same,Potency,[5],35.5 µM (active)
O=C1CN(/N=C/c2ccc([N+](=O)[O-])o2)C(=O)N1,Potency,[1],inactive
CC(=O)O[C@H]1C[C@@]2(C)[C@@H](C[C@@H](O)[C@H]3[C@@]4(C)CC[C@@H](O)[C@@H](C)[C@@H]4CC[C@@]32C)/C1=C(\CCC=C(C)C)C(=O)O,Potency,[5],inactive
same,Potency,[6],inactive
Cc1ccc2c(n1)Oc1ccc(C(C)C(=O)OCC(=O)N(C)C)cc1C2 (stereo not given),Potency,[1],inactive
same,Potency,[5],inactive
same,Potency,[6],inactive
Cc1c(C(=O)O)c(O)cc2c1C(=O)c1c(O)c([C@@H]3O[C@H](CO)[C@@H](O)[C@H](O)[C@H]3O)c(O)c(O)c1C2=O,Potency,[1],inactive
COc1cc(CNC(=O)CCCC/C=C/C(C)C)ccc1O,Potency,[1],inactive
same,Potency,[5],inactive
same,Potency,[6],inactive
COc1ccc(/C=C/C(=O)Nc2ccccc2C(=O)O)cc1OC,Potency,[5],inactive
same,Potency,[6],inactive
Cc1c(N)c(=O)n(-c2ccccc2)n1C,Potency,[1],inactive
CN1CCC[C@H]1c1cccnc1,Potency,[1],inactive
CC1(C)[C@@H](O[C@H]2O[C@H](C(=O)O)[C@@H](O)[C@H](O)[C@H]2O[C@@H]2O[C@H](C(=O)O)[C@@H](O)[C@H](O)[C@H]2O)CC[C@]2(C)[C@H]3C(=O)C=C4[C@@H]5C[C@@](C)(C(=O)O)CC[C@]5(C)CC[C@@]4(C)[C@]3(C)CC[C@@H]12,Potency,[6],inactive
O=C(O)[C@H](CC(=O)N1C[C@H]2CCCC[C@H]2C1)Cc1ccccc1,Potency,[6],inactive
O=C(O)Cc1cccc(-c2cc(CCCCCCc3ccc(O[C@H]4O[C@H](CO)[C@@H](O)[C@H](O)[C@@H]4O)c(-c4cccc(CC(=O)O)c4)c3)ccc2O[C@H]2O[C@H](CO)[C@@H](O)[C@H](O)[C@@H]2O)c1,"activity change, negative = inhibition",[1],1.91% [at 0.59 µM]
same,"activity change, negative = inhibition",[5],17.6% [at 1.28 µM]
same,"activity change, negative = inhibition",[6],11.1% [at 0.684 µM]
c1ccc(CCNc2nc(-c3ccccc3)cs2)cc1,Potency,[1],inactive
COc1cc(/C=C/C(=O)N2CCN(CC(=O)N3CCCC3)CC2)cc(OC)c1OC,Potency,[5],inactive
same,Potency,[6],inactive
O=C(O)c1cc(O)c(O)c(O)c1,Potency,[1],inactive
same,Potency,[6],49.3 µM (active)
Cc1ccc(O)c(-n2nc3ccccc3n2)c1,Potency,[1],inactive
CC1(C)S[C@@H]2[C@H](NC(=O)[C@H](N)c3ccc(O)cc3)C(=O)N2[C@H]1C(=O)O,Potency,[5],inactive
same,Potency,[6],inactive
COC(=O)[C@H]1[C@H]2C[C@@H]3c4[nH]c5cc(OC)ccc5c4CCN3C[C@H]2C[C@@H](OC(=O)/C=C/c2cc(OC)c(OC)c(OC)c2)[C@@H]1OC,Potency,[5],inactive
same,Potency,[6],inactive
CN(C)[C@@H]1C(=O)C(C(=O)NCN2CCCC2)=C(O)[C@@]2(O)C(=O)C3=C(O)c4c(O)cccc4[C@@](C)(O)C3C[C@@H]12 (stereo not given in full),Potency,[1],inactive
same,outcome,[7],inactive
same,Potency,[8],0.891 µM (active)
O=C(O)CC1CC(c2ccccc2)=NO1 (stereo not given),Potency,[5],inactive
C[N+]1(C)[C@@H]2CC(OC(=O)[C@H](CO)c3ccccc3)C[C@H]1[C@@H]1O[C@@H]12 (stereo not given in full),Potency,[1],inactive
O=C1CC[C@@H](C(=O)N2CSC[C@H]2C(=O)O)N1 ([pGlu]-[Thz]-OH),Potency,[5],inactive
same,Potency,[6],inactive
Cc1onc(-c2c(F)cccc2Cl)c1C(=O)N[C@@H]1C(=O)N2[C@@H]1SC(C)(C)[C@@H]2C(=O)O,Potency,[5],inactive
same,Potency,[6],inactive
Ic1ccc(N2CCN(Cc3c[nH]c4ncccc34)CC2)cc1,Potency,[1],inactive
CC1(C)[C@@H](O)CC[C@]2(C)[C@H]3C(=O)C=C4[C@@H]5C[C@@](C)(C(=O)O)CC[C@]5(C)CC[C@@]4(C)[C@]3(C)CC[C@@H]12,Potency,[5],17.8 µM (active)
same,Potency,[6],14.1 µM (active)
CN1[C@@H]2CC[C@H]1CC(OC(=O)C(CO)c1ccccc1)C2 (stereo not given in full),Potency,[5],inactive
same,Potency,[6],inactive
CN1[C@@H]2CC[C@H]1CC(OC(c1ccccc1)c1ccccc1)C2 (stereo not given in full),Potency,[5],inactive
same,Potency,[6],inactive
CC(C(=O)O)c1ccc(C(=O)c2ccccc2)s1 (stereo not given),Potency,[1],inactive
